Compounds with a hit are over-represented: about 1.1% of the library has one in this group of screens.
BioA inh: BioA (M. tuberculosis) enzyme inhibition; actives 0.096% (n = 360,000); purified M. tuberculosis BioA enzyme, plate reader; AID 602481; inhibition, % at 9.99 µM; in the data active means inhibition above about 40%; inconclusive means no clear call, values can overlap the other calls
FadD28 binding: blocks FadD28 binding to the bisubstrate probe; fluorescence polarization; inhibition, % at 12.5 µM; actives 0.22% (n = 360,000); AID 588549; in the data active means inhibition above about 8.5%, passing the limit was not always enough; inconclusive means no clear call, values can overlap the other calls
PfHsp40 rescue: rescue of PfHsp40-mediated yeast toxicity; growth rescue, % at 12.5 µM; AID 504582; S. cerevisiae expressing PfHsp40, growth rescue, ATP luminescence; actives 0.68% (n = 340,000); in the data active means growth rescue above about 28%, passing the limit was not always enough; inconclusive means no clear call, values can overlap the other calls;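 further: yeast W303a lacking pdr1 and pdr3 grown in galactose medium; growth measured after three days at 30 °C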
Yp Topo-I inh: blocks Yersinia pestis topoisomerase I activity; actives 0.064% (n = 360,000); activity, % at 10 µM; Y. pestis Topo-I cleavage product accumulation, plate reader; AID 504884; in the data active means activity above about 50%, passing the limit was not always enough; inconclusive means no clear call, values can overlap the other calls
PrP UTR inh: suppresses PrP 5' UTR mRNA reporter expression; cell-based PrP 5' UTR mRNA reporter, plate reader; inhibition, % (test concentration not listed); actives 0.35% (n = 340,000); AID 488862; in the data active means inhibition above about 52%
PrP UTR cherry: prion 5' UTR mRNA inhibition, cherry-pick retest | shares compounds with PrP UTR inh | cell-based prion protein 5' UTR reporter, plate reader | inhibition, % at 2.5 µM | actives 48% (n = 1,100) | AID 504592; in the data active means inhibition above about 54%; inconclusive means no clear call, values can overlap the other calls
Of the large screens only hits and unclear results are named; the others gave an inactive call (follow-up assays come after a bar, where shown).

COc1ccc(Cc2cnc(N)s2)cc1	PrP UTR inh 77 (no result: BioA inh) | PrP UTR cherry inactive
COc1ccccc1C(=O)Nc1nc2ccccc2s1	PrP UTR inh 92 | PrP UTR cherry 93
O=C(NC(=S)Nc1ccc(-c2ccccc2)cc1)c1ccccc1	none (no result: FadD28 binding)
COC(=O)Cc1[nH]n(-c2nc3ccccc3s2)c(=O)c1C(C)=Nc1ccc(C)cc1	PrP UTR inh 92 (no result: BioA inh) | PrP UTR cherry 92
Cc1ccc(C(=O)/C=C/Nc2ccccn2)cc1	PrP UTR inh 76 (no result: BioA inh) | PrP UTR cherry 62
O=C(Nc1ccncc1)Nc1cccc(C(F)(F)F)c1	none
Cc1ccc(C(c2nnnn2CC2CCCO2)N2CCN(Cc3ccccc3)CC2)cc1 (configuration not stated)	PrP UTR inh 67.0 (no result: BioA inh) | PrP UTR cherry inactive
CCOc1ccc(/C=C2\SC(=S)N(CCC(=O)O)C2=O)cc1	PrP UTR inh 68.4 (no result: BioA inh) | PrP UTR cherry 71.2
N=c1c2c(n(Cc3ccc([N+](=O)[O-])cc3)c3c1CCC3)CCCC2	PrP UTR inh 80 (no result: BioA inh) | PrP UTR cherry inactive
CC(C)NC(=O)N(C)C[C@@H]1Oc2ccc(NC(=O)c3ccncc3)cc2C(=O)N([C@@H](C)CO)C[C@H]1C	none (no result: FadD28 binding, PfHsp40 rescue, Yp Topo-I inh, PrP UTR inh)
O=C(CC1CC1)N[C@@H]1CC[C@H](CCNS(=O)(=O)c2ccc(F)cc2)O[C@@H]1CO	none (no result: FadD28 binding, PfHsp40 rescue, Yp Topo-I inh, PrP UTR inh)
CCOC(=O)c1c(C)[nH]c2c1cc(O)c1ccccc12	none
O=C(N/N=C/c1ccncc1)c1cccc(N/N=C/c2ccncc2)c1	PrP UTR inh 71.6 (no result: BioA inh) | PrP UTR cherry inactive
CC(C)C[C@H]1CNC(=S)N1CC1CCCN1C[C@H](Cc1ccc(O)cc1)N1C[C@H](Cc2ccccc2)N(CC2CCCCC2)C1=S (some centres not stated)	PrP UTR inh 66.6 | PrP UTR cherry inactive
CCOC(=O)N1CCC(Nc2c(-c3ccc(C)c(C)c3)c(=O)c2=O)CC1	PrP UTR inh 73.2 | PrP UTR cherry inactive
CCN(CC)c1ccc2cc(-c3nc4ccccc4[nH]3)c(=O)oc2c1	PrP UTR inh 58 | PrP UTR cherry 66
CCC(=O)Nc1cc2nn(-c3ccc(C)cc3)nc2cc1C	PrP UTR inh 67.6 | PrP UTR cherry 62.4
Cc1cc(C(=O)CN2C(=O)NC3(CCCCC3)C2=O)c(C)n1C	none
Cc1ccc(/C=C2\SC(=S)N(CCCC(=O)NNC(=O)c3ccccc3O)C2=O)cc1	PrP UTR inh 52.8 | PrP UTR cherry 75.0
COc1cc(C(=O)N2CCN(c3cccc(C)c3C)CC2)cc(OC)c1OC	PrP UTR inh 60.3 | PrP UTR cherry 74.2
Cc1cccc(-n2ncc3c(N(C)C4CCCCC4)ncnc32)c1	PrP UTR inh 78 | PrP UTR cherry 69
COc1ccccc1CNC(=O)C[C@H]1C[C@@H]2c3cc(NC(=O)NC4CCCC4)ccc3O[C@@H]2[C@H](CO)O1	none (no result: FadD28 binding, PfHsp40 rescue, Yp Topo-I inh, PrP UTR inh)
COCCCNC1=C(Cl)C(=O)c2ccccc2C1=O	none
C[C@H]1CN([C@@H](C)CO)C(=O)c2cccc(NC(=O)Nc3cccc4ccccc34)c2O[C@H]1CN(C)C(=O)Nc1cccc2ccccc12	none (no result: FadD28 binding, PfHsp40 rescue, Yp Topo-I inh, PrP UTR inh)
CC(C)CC#Cc1cnc2c(c1)C(=O)N([C@@H](C)CO)C[C@@H](C)[C@@H](CN(C)C(=O)Nc1cccc(F)c1)O2	none (no result: FadD28 binding, PfHsp40 rescue, Yp Topo-I inh, PrP UTR inh)
COc1cc(C2C(C#N)=C(N)Oc3cc(N)ccc32)cc(OC)c1OC (configuration not stated)	PrP UTR inh 67.4 | PrP UTR cherry 88.0
O=C(Cc1ccc(NC(=O)C2CCN(C(=O)c3ccccc3)CC2)cc1)Nc1ccc(C(=O)N2CCOCC2)cc1	none
Cc1ccc(S(=O)(=O)NCC2CCC(C(=O)NCc3ccc4c(c3)OCO4)CC2)cc1 (configuration not stated)	none
Cc1nc(-c2ccc(NC(=O)c3ccco3)cc2)cs1	PrP UTR inh 78 | PrP UTR cherry 77
CCCNC(=O)[C@@H]1c2ccccc2C(=O)N(CC23CC4CC(CC(C4)C2)C3)[C@H]1c1ccc(CO)cc1	none (no result: FadD28 binding, PfHsp40 rescue, Yp Topo-I inh, PrP UTR inh)
COc1cc(C(=O)N2CCN(c3cc(Cl)ccc3Cl)CC2)cc(OC)c1OC	Yp Topo-I inh inconclusive, PrP UTR inh 56.4 | PrP UTR cherry 88.3

Bioassay records: PubChem BioAssay, Broad Institute
